Consider six compounds from ChEMBL document CHEMBL1961873, “Compounds: GSK PKIS; Assays: Nanosyn kinase panel” (2012).

The subject of assay [1] is Tyrosine-protein kinase ABL1 (Homo sapiens), P00519 [T315I]. The note with it: at 1 µM.
For assay [2], the system named is Tyrosine-protein kinase ABL1 (Homo sapiens), P00519 [Y253F]. The note with it: at 0.1 µM.
For assay [3] the test system is unchanged. As to conditions: at 1 µM.
Assay [4] addresses Tyrosine-protein kinase ABL1 (Homo sapiens) (UniProt P00519). As to conditions: at 0.1 µM.
Assay [5] has the same target. As to conditions: at 1 µM.
Assay [6] addresses ALK tyrosine kinase receptor (Homo sapiens) (UniProt Q9UM73). The note with it: at 0.1 µM.
Assay [7] shares this target. The note with it: at 1 µM.
Assay [8] concerns the target Tyrosine-protein kinase ABL2 (Homo sapiens) (UniProt P42684). The note with it: at 0.1 µM.
For assay [9] the target is unchanged. As to conditions: at 1 µM.
The target of assay [10] is Tyrosine-protein kinase receptor UFO (Homo sapiens) (UniProt P30530). The note with it: at 0.1 µM.
Chain of Tyrosine-protein kinase receptor UFO (Homo sapiens) (P30530 whole entry): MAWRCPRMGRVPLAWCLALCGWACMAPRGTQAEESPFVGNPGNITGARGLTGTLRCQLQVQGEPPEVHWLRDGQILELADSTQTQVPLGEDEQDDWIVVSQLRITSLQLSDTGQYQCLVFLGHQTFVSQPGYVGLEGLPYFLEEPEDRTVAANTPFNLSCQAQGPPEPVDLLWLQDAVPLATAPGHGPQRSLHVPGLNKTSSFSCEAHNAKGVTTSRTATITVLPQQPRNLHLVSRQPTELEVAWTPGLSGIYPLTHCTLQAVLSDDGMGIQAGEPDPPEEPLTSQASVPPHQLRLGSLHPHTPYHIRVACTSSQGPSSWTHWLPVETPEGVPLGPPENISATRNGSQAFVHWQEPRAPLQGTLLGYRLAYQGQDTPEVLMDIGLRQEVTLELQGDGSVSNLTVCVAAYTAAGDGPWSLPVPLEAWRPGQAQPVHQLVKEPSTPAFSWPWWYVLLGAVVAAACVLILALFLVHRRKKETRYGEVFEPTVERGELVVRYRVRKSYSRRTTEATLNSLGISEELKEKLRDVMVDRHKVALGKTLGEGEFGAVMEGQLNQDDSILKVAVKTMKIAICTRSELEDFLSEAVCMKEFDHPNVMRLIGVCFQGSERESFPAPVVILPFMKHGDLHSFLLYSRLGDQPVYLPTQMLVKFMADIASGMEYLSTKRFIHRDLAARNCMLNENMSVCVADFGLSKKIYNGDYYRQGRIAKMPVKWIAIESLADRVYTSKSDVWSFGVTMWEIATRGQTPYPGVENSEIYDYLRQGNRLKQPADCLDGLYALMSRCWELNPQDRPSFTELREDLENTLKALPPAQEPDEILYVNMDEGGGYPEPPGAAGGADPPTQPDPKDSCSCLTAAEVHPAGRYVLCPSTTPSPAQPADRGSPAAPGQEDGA
Assay [11] has the same target. The note with it: at 1 µM.
The target of assay [12] is Tyrosine-protein kinase Blk (Homo sapiens) (UniProt P51451). The note with it: at 0.1 µM.
Chain of Tyrosine-protein kinase Blk (Homo sapiens) (P51451 2-505 limits assumed): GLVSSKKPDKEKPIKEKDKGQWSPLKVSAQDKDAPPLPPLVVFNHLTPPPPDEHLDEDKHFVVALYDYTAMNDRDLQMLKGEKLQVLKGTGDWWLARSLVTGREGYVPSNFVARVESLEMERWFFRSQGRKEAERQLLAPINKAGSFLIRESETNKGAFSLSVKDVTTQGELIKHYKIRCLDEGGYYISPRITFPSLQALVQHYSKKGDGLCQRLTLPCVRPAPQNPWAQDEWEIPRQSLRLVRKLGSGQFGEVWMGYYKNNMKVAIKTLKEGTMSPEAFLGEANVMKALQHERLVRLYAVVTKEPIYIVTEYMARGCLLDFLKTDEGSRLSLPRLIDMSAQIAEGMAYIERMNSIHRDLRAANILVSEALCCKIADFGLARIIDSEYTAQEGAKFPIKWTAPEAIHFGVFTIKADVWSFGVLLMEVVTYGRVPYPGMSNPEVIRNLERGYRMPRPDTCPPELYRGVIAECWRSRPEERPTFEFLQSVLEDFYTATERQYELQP
The target is the same in assay [13]. The note with it: at 1 µM.
Assay [14] concerns the target T1, Cytoplasmic tyrosine-protein kinase BMX (Homo sapiens) (UniProt P51813).
T1 sequence (whole entry): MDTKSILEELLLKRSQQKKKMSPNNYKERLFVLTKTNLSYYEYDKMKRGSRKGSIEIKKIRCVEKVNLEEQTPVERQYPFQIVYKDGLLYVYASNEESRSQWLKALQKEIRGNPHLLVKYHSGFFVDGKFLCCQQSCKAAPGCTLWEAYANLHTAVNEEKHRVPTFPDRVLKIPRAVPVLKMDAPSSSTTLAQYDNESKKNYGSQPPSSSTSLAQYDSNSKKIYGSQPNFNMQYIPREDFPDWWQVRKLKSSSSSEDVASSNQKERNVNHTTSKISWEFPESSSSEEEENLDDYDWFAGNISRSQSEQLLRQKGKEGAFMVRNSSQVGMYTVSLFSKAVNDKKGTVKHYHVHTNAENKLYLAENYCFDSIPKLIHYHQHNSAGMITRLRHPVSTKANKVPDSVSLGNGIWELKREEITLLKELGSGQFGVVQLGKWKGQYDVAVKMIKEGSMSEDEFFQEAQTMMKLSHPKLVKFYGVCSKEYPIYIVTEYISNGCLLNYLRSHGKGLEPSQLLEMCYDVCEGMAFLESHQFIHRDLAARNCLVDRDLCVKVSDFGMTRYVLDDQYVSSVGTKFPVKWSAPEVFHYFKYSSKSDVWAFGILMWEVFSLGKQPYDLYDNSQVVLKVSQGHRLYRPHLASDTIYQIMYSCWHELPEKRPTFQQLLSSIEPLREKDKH
As to conditions: at 0.1 µM.

In assay [15] the target is T1, Cytoplasmic tyrosine-protein kinase BMX (Homo sapiens). As to conditions: at 1 µM.
The target of assay [16] is Protein-tyrosine kinase 6 (Homo sapiens) (UniProt Q13882). As to conditions: at 0.1 µM.
Chain of Protein-tyrosine kinase 6 (Homo sapiens) (Q13882 whole entry, looked up): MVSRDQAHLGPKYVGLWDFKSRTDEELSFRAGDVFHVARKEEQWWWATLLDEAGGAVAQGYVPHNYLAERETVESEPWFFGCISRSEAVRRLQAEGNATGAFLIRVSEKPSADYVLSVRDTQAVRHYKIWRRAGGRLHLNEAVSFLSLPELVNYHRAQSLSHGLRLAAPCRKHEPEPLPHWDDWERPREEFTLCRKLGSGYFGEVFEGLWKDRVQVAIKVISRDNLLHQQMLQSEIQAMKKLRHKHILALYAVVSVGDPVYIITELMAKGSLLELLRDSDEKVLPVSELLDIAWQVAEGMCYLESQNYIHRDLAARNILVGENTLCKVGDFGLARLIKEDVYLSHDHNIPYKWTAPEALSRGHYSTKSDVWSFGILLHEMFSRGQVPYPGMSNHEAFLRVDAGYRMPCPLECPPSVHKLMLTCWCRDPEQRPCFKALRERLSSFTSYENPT
Assay [17] has the same target. The note with it: at 1 µM.
The target of assay [18] is Tyrosine-protein kinase BTK (Homo sapiens) (UniProt Q06187). As to conditions: at 0.1 µM.
Assay [19] shares this target. The note with it: at 1 µM.
The target in assay [20] is Tyrosine-protein kinase CSK (Homo sapiens) (UniProt P41240). As to conditions: at 0.1 µM.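 Note: value given is the averaged percent inhibition of CSK kinase activity, from the GSK PKIS kinase inhibitor set screening panel.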
Chain of Tyrosine-protein kinase CSK (Homo sapiens) (P41240 2-450 limits assumed): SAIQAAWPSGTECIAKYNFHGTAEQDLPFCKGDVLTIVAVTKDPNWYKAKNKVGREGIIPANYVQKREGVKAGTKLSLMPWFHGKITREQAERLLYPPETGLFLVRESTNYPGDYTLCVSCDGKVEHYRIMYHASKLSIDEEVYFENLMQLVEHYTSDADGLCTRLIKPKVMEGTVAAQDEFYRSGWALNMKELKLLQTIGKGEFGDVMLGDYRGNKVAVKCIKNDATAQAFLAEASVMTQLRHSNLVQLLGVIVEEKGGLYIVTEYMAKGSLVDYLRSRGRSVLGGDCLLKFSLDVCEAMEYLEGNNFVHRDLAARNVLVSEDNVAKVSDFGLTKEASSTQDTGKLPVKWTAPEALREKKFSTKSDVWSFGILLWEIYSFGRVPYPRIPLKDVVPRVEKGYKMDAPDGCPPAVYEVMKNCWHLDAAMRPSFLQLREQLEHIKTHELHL

Chain of Tyrosine-protein kinase ABL2 (Homo sapiens) (P42684 whole entry): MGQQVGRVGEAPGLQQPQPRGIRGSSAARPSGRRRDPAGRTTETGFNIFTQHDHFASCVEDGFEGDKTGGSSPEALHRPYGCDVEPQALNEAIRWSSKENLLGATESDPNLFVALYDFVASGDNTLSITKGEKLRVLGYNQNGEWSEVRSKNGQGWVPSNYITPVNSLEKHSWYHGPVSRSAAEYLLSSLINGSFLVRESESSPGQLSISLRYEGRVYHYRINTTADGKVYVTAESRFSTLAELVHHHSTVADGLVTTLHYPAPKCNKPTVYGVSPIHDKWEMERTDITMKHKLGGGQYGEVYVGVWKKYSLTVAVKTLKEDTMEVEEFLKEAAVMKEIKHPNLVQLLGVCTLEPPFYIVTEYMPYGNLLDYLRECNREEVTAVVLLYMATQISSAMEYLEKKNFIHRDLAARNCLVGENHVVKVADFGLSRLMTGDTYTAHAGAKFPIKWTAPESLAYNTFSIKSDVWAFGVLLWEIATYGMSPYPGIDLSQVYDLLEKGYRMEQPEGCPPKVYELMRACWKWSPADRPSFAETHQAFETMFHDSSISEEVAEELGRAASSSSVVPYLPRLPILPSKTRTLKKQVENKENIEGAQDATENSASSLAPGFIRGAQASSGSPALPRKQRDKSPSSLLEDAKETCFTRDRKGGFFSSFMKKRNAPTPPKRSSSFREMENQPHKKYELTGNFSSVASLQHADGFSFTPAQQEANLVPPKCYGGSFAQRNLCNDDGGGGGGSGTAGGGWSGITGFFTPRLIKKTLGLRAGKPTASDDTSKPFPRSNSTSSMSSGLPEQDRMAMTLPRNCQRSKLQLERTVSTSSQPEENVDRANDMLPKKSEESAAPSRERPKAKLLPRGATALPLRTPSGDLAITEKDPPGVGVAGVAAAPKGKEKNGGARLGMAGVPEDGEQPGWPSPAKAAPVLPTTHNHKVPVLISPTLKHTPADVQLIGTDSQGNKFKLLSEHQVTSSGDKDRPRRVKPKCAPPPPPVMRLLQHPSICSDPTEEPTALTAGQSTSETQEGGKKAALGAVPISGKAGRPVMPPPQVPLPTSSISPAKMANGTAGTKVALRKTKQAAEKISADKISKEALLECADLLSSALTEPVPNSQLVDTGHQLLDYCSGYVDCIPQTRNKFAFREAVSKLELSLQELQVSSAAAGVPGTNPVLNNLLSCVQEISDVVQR
Chain of ALK tyrosine kinase receptor (Homo sapiens) (Q9UM73 19-1620 limits assumed): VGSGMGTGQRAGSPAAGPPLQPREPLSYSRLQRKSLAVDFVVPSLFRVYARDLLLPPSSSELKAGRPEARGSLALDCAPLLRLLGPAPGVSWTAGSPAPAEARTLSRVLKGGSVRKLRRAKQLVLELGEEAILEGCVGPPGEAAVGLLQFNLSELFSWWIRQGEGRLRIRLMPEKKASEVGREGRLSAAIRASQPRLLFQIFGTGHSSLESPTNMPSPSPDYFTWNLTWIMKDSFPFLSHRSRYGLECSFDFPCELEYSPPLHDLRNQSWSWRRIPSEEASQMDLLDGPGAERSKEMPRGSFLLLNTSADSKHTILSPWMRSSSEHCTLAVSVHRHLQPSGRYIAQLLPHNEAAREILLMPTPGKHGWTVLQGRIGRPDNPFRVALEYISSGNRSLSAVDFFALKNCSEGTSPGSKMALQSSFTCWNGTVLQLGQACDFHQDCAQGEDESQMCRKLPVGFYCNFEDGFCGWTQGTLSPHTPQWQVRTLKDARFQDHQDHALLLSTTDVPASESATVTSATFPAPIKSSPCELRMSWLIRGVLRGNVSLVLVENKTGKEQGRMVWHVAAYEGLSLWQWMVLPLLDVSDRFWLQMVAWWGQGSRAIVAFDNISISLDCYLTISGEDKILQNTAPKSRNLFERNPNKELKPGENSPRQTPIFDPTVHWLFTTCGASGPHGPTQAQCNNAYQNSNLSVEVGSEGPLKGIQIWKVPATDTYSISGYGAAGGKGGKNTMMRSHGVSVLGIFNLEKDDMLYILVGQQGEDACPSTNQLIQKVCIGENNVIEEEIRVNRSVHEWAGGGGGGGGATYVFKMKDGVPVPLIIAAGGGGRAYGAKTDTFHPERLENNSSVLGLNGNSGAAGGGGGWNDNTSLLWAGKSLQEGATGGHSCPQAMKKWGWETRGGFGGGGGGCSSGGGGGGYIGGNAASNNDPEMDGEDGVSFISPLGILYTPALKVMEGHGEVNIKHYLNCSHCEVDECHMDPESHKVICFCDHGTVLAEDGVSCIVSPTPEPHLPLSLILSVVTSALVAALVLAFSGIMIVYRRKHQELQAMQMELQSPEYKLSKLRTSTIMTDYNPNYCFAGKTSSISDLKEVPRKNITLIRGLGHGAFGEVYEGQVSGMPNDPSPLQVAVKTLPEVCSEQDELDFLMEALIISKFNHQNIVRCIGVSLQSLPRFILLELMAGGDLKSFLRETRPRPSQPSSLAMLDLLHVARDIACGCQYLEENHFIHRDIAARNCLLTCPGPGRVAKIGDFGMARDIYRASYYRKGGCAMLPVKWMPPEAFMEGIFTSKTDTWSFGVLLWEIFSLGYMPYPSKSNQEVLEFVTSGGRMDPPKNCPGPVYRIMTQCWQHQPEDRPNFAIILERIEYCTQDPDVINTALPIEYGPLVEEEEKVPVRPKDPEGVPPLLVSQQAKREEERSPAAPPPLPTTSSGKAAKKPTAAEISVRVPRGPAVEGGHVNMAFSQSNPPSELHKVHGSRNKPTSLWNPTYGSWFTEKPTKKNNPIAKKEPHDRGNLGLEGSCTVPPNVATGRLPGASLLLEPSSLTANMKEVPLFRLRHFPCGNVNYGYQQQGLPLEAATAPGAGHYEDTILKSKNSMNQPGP

A word on the inhibition: it is the relative decrease from the control value, in per cent. `COc1cccc(/C=N/Nc2ncnc3c2cnn3-c2cccc(OC)c2)c1`: the inhibition is 10.4% in assay [1]; 11.1% in assay [2]; 49.7% in [3]; 6.38% in assay [4]; 27.4% in [5]; 1.22% in assay [6]. In addition, the inhibition is 2.63% in [7]; 2.78% in assay [8]; 15.2% in [9]; -6.24% in assay [10]; -4.88% in [11]; 1.56% in assay [12]. Also, the inhibition is 4.98% in assay [13]; 2.16% in [14]; 5.64% in assay [15]; 2.5% in assay [16]; 5.61% in assay [17]; -0.27% in [18]. The inhibition in [19] is -1.35%; in assay [20], 2.79%.
As for `CN(c1ccc(NC(=O)Nc2c(Cl)cccc2Cl)cc1)c1ccnc(Nc2cccc(CS(C)(=O)=O)c2)n1`, the inhibition is 73.2% in assay [1]; 19.4% in [2]; 56.2% in [3]; 16.9% in assay [4]; 53.1% in [5]; 1.74% in assay [6]. The inhibition came to 4.6% in assay [7]; 25.1% in [8]; 55.1% in assay [9]; 4.33% in assay [10]; 28.6% in assay [11]; 37.2% in assay [12]. For the same compound, the inhibition in [13] worked out at 75%; in assay [14] it was 47.1%; in assay [15] it was 73.5%; in assay [16] it was 10.8%; in assay [17], 44%; in assay [18], 18.8%. In addition, the inhibition in assay [19] stood at 26.5%; in [20], 10.6%.
On to `c1ccc(Oc2ccc(Nc3ncc(-c4ccccc4)o3)cc2)cc1`, for which the inhibition in assay [1] was 1.01%; in assay [2], 1.56%; in [3] it was 3.65%; in assay [4], 2.29%; in assay [5], 7.18%; in [6], 0.41%. Further, the inhibition in assay [7] is 2.22%; in assay [8] it was 1.49%; in assay [9], 1.49%; in assay [10] it was -1.17%; in assay [11], -0.31%; in [12], 1.93%. For the same compound, the inhibition is 2.96% in assay [13]; -4.27% in assay [14]; 1.54% in [15]; -5.64% in assay [16]; -0.31% in [17]; -0.86% in [18]. The inhibition in [19] was determined as 0.56%; in assay [20], 4.92%.
As for `C/C(Nc1ccc(S(N)(=O)=O)cc1)=C1/C(=O)Nc2ccccc21`, the inhibition in [1] was 12.2%; in assay [2], -0.47%; in [3], 12.8%; in assay [4], 1.79%; in assay [5], 11.7%; in assay [6] it was -1.33%. In addition, the inhibition in [7] was 14.2%; in assay [8], -0.23%; in assay [9] it was 10.1%; in assay [10], 0.11%; in [11], 10.5%; in [12] it was -0.72%. Further, the inhibition was 12% in assay [13]; -4.07% in assay [14]; -0.17% in assay [15]; -2.78% in [16]; -1.43% in assay [17]; -2.32% in assay [18]. The inhibition in [19] is -1.09%; in assay [20], -5.47%.
As to `O=C1Nc2ccccc2/C1=C/Nc1ccc(-n2cncn2)cc1`, the inhibition in assay [1] was 17.2%; in assay [2] it was 3.13%; in assay [3] it was 13.1%; in assay [4] it was 1.87%; in assay [5], 13.5%; in assay [6] it was 1.97%. For the same compound, the inhibition in [7] was 11.8%; in assay [8], 3.58%; in [9], 7.69%; in assay [10] it was -6.88%; in assay [11], -3.55%; in [12] it was 3.13%. In addition, the inhibition in assay [13] is 19.7%; in assay [14], 6.8%; in [15] it was 4.54%; in assay [16], 3.56%; in [17], 6%; in assay [18], 0.25%. In addition, the inhibition in [19] was -0.4%; in assay [20] it was 3.03%.
Consider `O=C(NCC1CC1)c1ccc(-c2cccc(C(=O)NC3CC3)c2)cc1`, for which the inhibition was 1.69% in [1]; 2.82% in assay [2]; 3.7% in [3]; 3.84% in assay [4]; 8.82% in assay [5]; 1.84% in [6]. Besides, the inhibition in assay [7] is 3.12%; in assay [8], 3.93%; in assay [9] it was 5.95%; in assay [10], -3.58%; in assay [11], -0.85%; in assay [12] it was 1.41%. Further, the inhibition is 3.43% in assay [13]; -3.65% in assay [14]; 3.29% in assay [15]; 0.45% in assay [16]; 3.3% in [17]; 1.12% in assay [18]. Besides, the inhibition in assay [19] is 1.69%; in assay [20] it was 1.29%.
